About 83,000 compounds went through this panel and 20% of them were active in at least one assay; those are over-represented in the sample as a whole.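 How to read the values: 0–100, growth inhibition (40 = 60% inhibited); 0, no net growth; -100 to 0, cell death (-40 = 40% of starting cells died; -100 = all dead).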 A number with no mark means an inactive call. Activity calls are given as the source filed them.
tested on: NCI-H226 lung; experiment: NCI-60 one-dose screen, 48 h (100 = growth as untreated, 0 = no growth, -100 = all killed); details: 10 µM unless noted
Description: Growth inhibition of the NCI-H226 human Non-Small Cell Lung tumor cell line is measured as a screen for anti-cancer activity. Cells are grown in 96 well plates and exposed to the test compound for 48 hours. Compounds are tested at a single concentration, which is 10^-5 M for most compounds. The reported endpoint is percent growth (GI% or GIPRCNT), where numbers from 0 - 100% represent growth inhibition, and numbers from -100% - 0 represent cell death. For example, a value of 40 represents 60% growth inhibition. A value of 0 means no net growth occurred over the course of the experiment. A value of -40 indicates 40% of cells at the beginning of the experiment died by the end of the experiment. A value of -100 means all cells are dead at the end of the experiment.
NCI-60 Human Tumor Cell Lines Screen was performed using the standard one-dose NCI protocol, which is described in more detail at https://dtp.cancer.gov/discovery_development/nci-60/default.htm.
Compounds with GIPRCNT values below 10 were considered active. Activity score was based on GIPRCNT using the following formula: […]
Score is 0 for GIPRCNT values of 100 or above, 50 for GIPRCNT values of 0, and 100 for GIPRCNT values of -100.

Structure (SMILES) | growth
CN1C[C@@H](c2ccc(Cl)cc2)[C@]2(NC(=S)N(c3ccccc3)C2=O)[C@@]12C(=O)NC1C=CC(Br)=C[C@H]12 (stereo not given in full) | 66%
COc1ccc(-c2cc(-c3ccc(Nc4nc(Nc5ccccc5)nc(Nc5ccc(Cl)cc5)n4)cc3)nc(N)c2C#N)cc1 | -60.9% (active)
[2H]c1nc(Nc2ncc(F)c(-c3cc(F)c4nc(C)n(C(C)C)c4c3)n2)c([2H])c([2H])c1CN1CCN(C([2H])([2H])C([2H])([2H])[2H])CC1 | 49.1%
COc1cc(/C=C/C(=O)c2cccc(-n3cc(-c4ccccc4)[nH]c3=O)c2)cc(OC)c1OC | 24.9%
CCn1nc(C#Cc2c(C)ccc3c(Nc4ccc(Cl)cc4)nccc23)c2c(N)ncnc21 | 14.8%
CC(C)(C)c1ccc(C(=O)Nc2sc3c(c2C(N)=O)CCC(=O)C3)cc1 | 30.8%
Clc1ccc2c(NCCCN3CCN(c4nc(N5CCOCC5)nc5ccccc45)CC3)ccnc2c1 | 75.7%
O=C(c1ccccc1)c1ccc(N2C(=O)C3C4c5ccccc5C(/C=C/C(=O)c5ccccn5)(c5ccccc54)C3C2=O)cc1 (stereo not given) | 12.7%
Cc1cn(C2CCCCC2)c(=O)[nH]c1=O | 101%
O=C1NC(=S)S/C1=C\N1N=C(c2ccc(Cl)cc2)CC1c1ccc(F)cc1 (stereo not given) | 83.9%
C=C1C(=O)O[C@H]2[C@H]1CC/C(COC(=O)/C=C/C(=O)NCc1ccc(Cn3c(=O)sn(-c4ccccc4)c3=O)cc1)=C\CC[C@@]1(C)O[C@@H]21 | 14.5%
CCN(CC)CC(=O)Nc1cccc(C(=O)OC(C)C)c1 | 96.5%
CCOC(=O)c1c(C)nc2c(c1N)/C(=C/c1cc(OC)c(OC)c(OC)c1)C(=O)N2c1ccc(OC)cc1 | 86.7%
CCCCCCCC/C=C\CCCCCCCC(=O)Oc1cccc2cccnc12 | 97%
CCCCS(=O)(=O)Oc1ccc(-c2nc(C)c(C(=O)OCC)s2)cc1C=O | 87.1%
Cn1c(NCCc2ccc(O)c(O)c2)nc2c1c(=O)n(Cc1ccc(Cl)cc1)c(=O)n2C | 84.5%
CCn1c(Sc2nnc(Nc3ccccc3)s2)nc2c1c(=O)n(C)c(=O)n2C | 102%
CSc1ncc(C)c(Nc2ccc(Cl)cc2)n1 | 104%
O=C(O)C1C[C@](O)(c2ccc(F)cc2)[C@@H](c2ccc(F)cc2)O1 (stereo not given in full) | 122%
CCCCCCNc1cc(C)nc2ccc(OC)cc12 | 61.5%

Structure (SMILES) | growth
C=CCOc1cccc(/C=C2\SC(=Nc3ccc(O)cc3)NC2=O)c1 | -9.25% (active)
N#Cc1cccc(-c2nc3ccccn3c2NCCN2CCOCC2)c1 | 93.6%
CC[C@@H](C[C@H](CCO)c1ccccc1)c1cc2ccccc2o1 | 88%
Cc1ccc(NSc2ccccc2[N+](=O)[O-])cc1 | 65.5%
C=C(C)C1CCC(=C)C2CCC3(C)OC12/C=C(/COC(C)=O)CCC3O (stereo not given) | 102%
Cc1nc2ccc(C(=O)NCc3cc(C(=O)O)c(C)o3)cc2nc1C | 100%
CS(=O)(=O)c1ccc(N/N=C/c2c(-c3ccc(S(C)(=O)=O)cc3)[nH]c3ccc(F)cc23)cc1 | 67.2%
CCOC(=O)c1c(C)nc2c(c1N)/C(=C/c1ccc(OC)cc1)C(=O)N2Cc1ccc(F)cc1 | 8.52% (active)
O=[N+]([O-])c1ccc2[nH]cc(-c3c4ccsc4cc4[nH]c5ccc([N+](=O)[O-])cc5c34)c2c1 | -9.9% (active)
CN(C)CN1CCN(c2ccc3nc(-c4ccc5nc(-c6ccc(C(F)(F)F)cc6)[nH]c5c4)[nH]c3c2)CC1 | 64.2%
O=C1N/C(=N/O)S/C1=C/c1cn(-c2ccccc2)nc1-c1ccccc1 | 91.9%
NC(N)=N/N=C(/c1ccccc1)c1ccccc1F | 14.4%
COc1ccc2c(c1)/C(=C\c1sc(=S)[nH]c1O)C(C(=O)O)=N2 | 99.3%
Cc1nc(Nc2ccc(NC(=S)Nc3ccccc3)cc2)c2ccccc2n1 | 97.4%
CNC(=O)NCC1OC(n2cnc3c(NC(=O)Nc4ccccc4)ncnc32)C2OC(C)(C)OC12 (stereo not given) | 109%
CCC(=O)OC1=C(C)SC2=NC(c3ccc(Cl)c(Cl)c3)=CC(c3cc(OC)c(OC)c(OC)c3)N21 (stereo not given) | 95%
O=c1[nH]c(NCc2nnnn2-c2ccc(Br)cc2)nc2sc3c(c12)CCCC3 | 94.3%
CC(=O)Nc1cccc(C2=CC(c3ccc(C)cc3)n3ncnc3N2)c1 (stereo not given) | 92.7%
COc1cc(-c2cc(-c3ccc(Nc4nc(Nc5ccccc5)nc(Nc5ccc(Cl)cc5)n4)cc3)nc(N)n2)cc(OC)c1OC | 75.6%
COc1ccc(-c2c(N)n[nH]c2-c2ccccc2O)cc1OC | 99.6%
